# HCV inhibitor: blocks hepatitis C virus; actives 3.4% (n = 340,000); AID 651820; Huh7.5.1 HCVcc-Cre infection, luciferase reporter, 44 h; Potency, µM (titrated, usually from 41.8 µM), hits mostly inhibitors
#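 Seed cells (1,000/well) for 4 h; treat with compound and infect with HCVcc-Cre, moi about 0.5. Incubate 44 h, then detect luciferase activity.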
# Pf growth 96h: P. falciparum growth inhibition at 96 hour, primary screen for plastid delayed-death inhibitors; P. falciparum luciferase reporter growth, 96 h; Potency, µM (doses to about 28.7 µM), usual class: inhibitors; actives 6.9% (n = 320,000); AID 504834
#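 P. falciparum expressing integrated firefly luciferase grown in erythrocytes (2% hematocrit, 0.05% parasitemia final) with compounds for 96 hours at 37 C, 5% CO2. Growth inhibition read as loss of luminescence after adding luciferase detection reagent.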
# Pf growth 48h: inhibits P. falciparum growth in the first generation, 48 h; P. falciparum luciferase growth in erythrocytes, 48 h; Potency, µM (highest dose often 28.7 µM), hits mostly inhibitors; actives 5.9% (n = 310,000)
#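 Cell-based growth assay: transgenic P. falciparum expressing firefly luciferase, cultured in red cells within RPMI 1640 containing 0.5% w/v Albumax, 24 mM bicarbonate and gentamycin. A drop in luciferase activity indicates inhibition.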
# HCMV inh: human cytomegalovirus inhibition | HFF cells, HCMV-luciferase reporter, 72 h; stronger effect = lower value | activity change, negative = inhibition, % at 57.5 µM | actives 4.5% (n = 410,000) | AID 1259415; in the data active means activity change below about -60%; inconclusive means no clear call, values can overlap the other calls; inactive means above about -39%
#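 Human foreskin fibroblasts infected with luciferase-reporter HCMV at MOI 1 PFU/cell, compounds at two doses. Luciferase measured 72 h post infection; normalized to buffer-only basal and Salinomycin (10uM) controls.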
# Hits are given with their value; - = inactive; ? = inconclusive; . = no result shown; + = active, no number. Most compounds without a hit are left out; they make up all but 13% or so of the library. Unless noted, the call rests on the fitted dose curve; in most records, active means well fitted inhibition curve with a large enough effect; inconclusive means small, poorly fitted or top-dose-only effect, or another doubt; inactive means no such curve, though single readings can be large or run the other way.
SMILES,HCV inhibitor,Pf growth 96h,Pf growth 48h,HCMV inh
C=CCN1CC(=O)N2C(C)c3[nH]c4ccccc4c3C[C@H]2C1=O (stereo partly specified),-,-,-,-
COc1ccc(C(=O)Cc2cc(OC)c(OC)cc2C(=O)c2ccccc2F)cc1OC,10µM,?,?,-
O=C(NC1CCCCCC1)C1c2ccccc2C(=O)N1Cc1cccs1 (stereo unspecified),-,-,-,-
CCC1CCCCN1Cc1cn2c(-c3ccc(Br)cc3)nnc2s1 (stereo unspecified),.,.,.,-
CC(NCc1cccs1)c1ccccc1 (stereo unspecified),-,12µM,-,?
O=C1CC(c2cc(F)cc(F)c2)c2cc3c(cc2N1)OCO3 (stereo unspecified),.,.,.,-
CC1CN(C(=O)CCC(=O)NCc2ccc(F)cc2)c2cc(Cl)ccc2O1 (stereo unspecified),.,.,.,-
Fc1ccccc1Sc1ccccc1CNC1=NCCN1,?,10µM,?,-61
CCOC(=O)C1(CCCc2ccccc2)CCN(C(=O)CN2CCOC2=O)CC1,-,15µM,-,-
Cc1nn(C)c2c1c(-c1ccccc1)cc(=O)n2Cc1c(F)cccc1Cl,.,.,.,-
Cc1ccnc(NC(c2cccnc2)c2ccc3cccnc3c2O)c1 (stereo unspecified),4µM,-,?,-
CCCCc1ccc(NC(=O)CSc2nc3ccccc3nc2N2CCOCC2)cc1,.,.,.,-
C[n+]1ccc(-c2ccccc2)c2ccccc21,?,?,1µM,-87
Cc1ccc(CNS(=O)(=O)c2c(C)nc3sc(C)cn3c2=O)cc1,.,.,.,-
O=C(CCCN1CCC(O)(c2cccc(C(F)(F)F)c2)CC1)c1ccc(F)cc1,?,5.86µM,8.28µM,-
Cc1cc2c(=O)c(C(=O)c3ccncc3)cn(CC(=O)Nc3cccc(C)c3C)c2cc1C,.,.,.,-
Cc1cc(NC(=O)c2cccs2)ncc1NC(=O)C(C)C,-,2.3µM,-,-
CC(C)Oc1cccc(C(=O)C2CCCN(Cc3cccn3-c3ccccn3)C2)c1 (stereo unspecified),-,-,?,-71
COc1cc(/C=C2\N=C(c3ccccc3)NNC2=O)cc(OC)c1OC,-,?,-,-81
Cc1ccc2[nH]c(=O)c(CN(Cc3cccnc3)C(=S)NCCCN(C)C)cc2c1,-,-,15µM,-
COC(=O)C1=C(c2ccc(F)cc2OCc2ccccc2)C[C@@H]2CC[C@H]1N2C(=O)NCCN1CCOCC1,-,?,12µM,-
CCCC(O)c1nc2ccccc2n1CCCCOc1ccc(OC)cc1 (stereo unspecified),.,.,.,-
C=CCn1c2ccccc2c(=O)c2cc(C#Cc3cc(OC)cc(OC)c3)ccc21,?,?,12µM,-
COC1=CC(=O)OC(c2ccccc2)C1 (stereo unspecified),.,.,.,-
CCc1nc2ccc(C(=O)Nc3ccc(OC)c(OC)c3)cn2c1N(C)Cc1cccs1,.,.,.,-79.0
SMILES,HCV inhibitor,Pf growth 96h,Pf growth 48h,HCMV inh
COc1ccc(C)c2sc(N(CCCN(C)C)C(=O)c3ccc(S(=O)(=O)N4CCc5ccccc5C4)cc3)nc12,?,.,.,-98
CCn1c(=O)c(C(=O)NCc2ccc(OC)c(OC)c2)c(O)c2ccccc21,?,?,?,-
Cc1ccc(C)c2[nH]c(=O)c(CN(CCCN(C)C)C(=O)NCc3ccccc3)cc12,-,?,?,-
CC(C)Cn1c(N)c(C(=O)COC(=O)c2cc(-c3ccccc3)nc3ccccc23)c(=O)n(C)c1=O,?,12µM,?,-
CCc1ccc(NC(=O)c2cc3c([nH]c2=O)CC(C)(C)CC3=O)cc1,.,.,.,-
CCN(CC)CCCNC(=S)N(Cc1cccnc1)Cc1cc2cc(C)ccc2[nH]c1=O,-,5.9µM,2.3µM,-
COC(=O)c1cc(COC(=O)c2ccc(OC)c(S(=O)(=O)N3CCCC3)c2)oc1C,16µM,-,?,-
C1CCC(CNc2c3c(nc4nnnn24)CCCC3)CC1,-,13µM,?,-
O=C(NCCCN1CCOCC1)c1ccc2c(c1)N(Cc1cccc(Cl)c1)C(=O)c1ccccc1S2,.,.,.,-89
Clc1ccc(SCCn2ccnc2)cc1,-,13µM,-,-
Cc1cccc(C)c1C(=NCCCN(C)C)c1ccccc1,-,4.65µM,9.28µM,-
COc1ccc(CNC(=O)C2=C(C)C(=O)OC23CCCCC3)cc1,.,.,.,-
O=S(=O)(c1ccc2c(c1)OCCO2)C1CCC(O)CC1 (stereo unspecified),.,-,-,.
CC1=Nc2cc(C(=O)NCCc3ccc(Cl)cc3)ccc2Sc2c(C)ccc(C)c21,.,.,.,-88
COc1cccc(C(C(=O)NC(C)(C)C)N(C(=O)CCC(=O)Nc2cc(C)on2)C(C)C)c1OC (stereo unspecified),-,?,12µM,-
CCCSc1nc(-c2ccccc2)cc(C(F)(F)F)c1C#N,?,-,-,?
CN(C)C(/C=C/Nc1ccc(O)cc1)=C(C#N)C#N,-,9.28µM,?,-
CC(=O)Nc1ccc(NC(=O)CCn2cnnn2)cc1,-,-,-,-
CCn1cc(S(=O)(=O)c2ccc(OC)cc2)c(=O)c2cc(F)c(N3CCN(C)CC3)cc21,-,8.28µM,-,-
COc1ccc(CCNC(=O)CCn2c(=O)[nH]c3cc(OC)c(OC)cc3c2=O)cc1OC,-,-,?,-
CC(=O)c1ccc(N2C(=O)C3C(C2=O)C(C(=O)c2ccc(Cl)cc2)N2CCCC32)cc1 (stereo unspecified),-,-,?,-
CCOc1ccc(N2CC(NC(=O)c3ccco3)CC2=O)cc1 (stereo unspecified),.,.,.,-
CCN(CC)C(=O)Cn1c(=O)n(Cc2ccc(C(=O)NCCc3ccc(OC)c(OC)c3)cc2)c(=O)c2ccccc21,.,.,.,-
Cc1cc(F)ccc1S(=O)(=O)Nc1ccccc1C(=O)NC1CCN(Cc2ccccc2)CC1,?,3.3µM,2.9µM,-
O=c1cc(CN2CCN(c3ccc(F)cc3)CC2)c2cc3c(cc2o1)CCCC3,-,-,-,-62.1
SMILES,HCV inhibitor,Pf growth 96h,Pf growth 48h,HCMV inh
CCOc1ccc2cc(-c3nnc(Nc4ccc(C)cc4)s3)c(=O)oc2c1,.,.,.,-
CN(Cc1ccccc1)c1nccn2ccnc12,.,.,.,-
CCOC(=O)Cc1ccc(NC(=O)Nc2cc3c(cc2N2CCCCC2)n(C)c(=O)n3C)cc1,.,.,.,-
CC1CCc2onc(C(=O)Nc3ccc(Cl)cc3)c2C1 (stereo unspecified),.,.,.,-
CCOc1cc(C2c3c(oc4ccc(F)cc4c3=O)C(=O)N2Cc2ccco2)ccc1O (stereo unspecified),.,.,.,-
O=C(Cn1nnc(-c2cccs2)n1)N1CCOCC1,-,9.3µM,-,-
COCC(C)NC(=O)CCS(=O)(=O)c1nc(-c2ccc(OC)cc2)cc(C(F)(F)F)n1 (stereo unspecified),?,9.3µM,-,-104
COc1cccc(C(=O)NC2CC3CCC(C2)N3Cc2ccccc2)c1 (stereo unspecified),-,-,-,-
COc1ccc2c(c1)C(C)=CC(C)(C)N2S(=O)(=O)c1ccc(C)cc1,-,-,?,-86
Cc1ccc(-c2nc3ccccc3c(=O)n2-c2cc(C)ccn2)cc1,.,-,-,-
Nc1nnc(-c2ccccc2)s1,-,.,-,-
Cc1c(CCOC(=O)CC23CC4CC(CC(C)(C4)C2)C3)sc[n+]1CC(=O)c1ccccc1,-,-,?,-70.8
COc1ccc(Cl)cc1C(=O)NCCN(C)C,-,-,.,-
O=C1c2oc3ccc(F)cc3c(=O)c2C(c2cccc(O)c2)N1CCCN1CCOCC1 (stereo unspecified),-,10µM,-,-
COc1ccccc1CNC(=O)CN1C(=O)c2cccnc2Oc2ccccc21,.,.,.,-
COc1ccc(C2CC(c3ccc(Cl)cc3)=NN2c2ccc(S(N)(=O)=O)cc2)cc1 (stereo unspecified),?,.,.,-
COc1ccc(CNC(=O)CCc2c(C)nn(-c3ccc(N4CCCCC4)nn3)c2C)cc1,.,.,.,-
S=C(NCCc1ccccc1)Nc1ccc(Cl)cc1,?,-,-,-79
